Several values for one entry are separate records, joined by “and”; a condition that tells them apart may be missing. Equal values may be shown once. Out of some 2,000 compounds screened, about 45 (2%) were called active. For the sample, actives were picked, then their nearest neighbours and some compounds at random. Values without a mark were called inactive.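 How the source made its calls: active means inhibition above the screen-wide mean inhibition plus 3 SD (cut at about 44% in these data); inactive means the rest.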
Each compound was assayed against Perilipin-1 (Homo sapiens) + 1-acylglycerol-3-phosphate O-acyltransferase ABHD5 (Homo sapiens) (UniProt O60240+Q8WTS1) (assay: ABHD5-PLIN1 interaction inhibitors, pilot screen, cell lysate, split luciferase complementation, luminescence, NIH validation set (AID 493027;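 further: 0% = DMSO wells with the 100% control not disclosed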)). Conditions: split G. princeps luciferase complementation, 4 h, at 7.9 µM, stronger effect = higher value.
Sequence of Perilipin-1 (Homo sapiens) + 1-acylglycerol-3-phosphate O-acyltransferase ABHD5 (Homo sapiens) (O60240 whole entry, looked up): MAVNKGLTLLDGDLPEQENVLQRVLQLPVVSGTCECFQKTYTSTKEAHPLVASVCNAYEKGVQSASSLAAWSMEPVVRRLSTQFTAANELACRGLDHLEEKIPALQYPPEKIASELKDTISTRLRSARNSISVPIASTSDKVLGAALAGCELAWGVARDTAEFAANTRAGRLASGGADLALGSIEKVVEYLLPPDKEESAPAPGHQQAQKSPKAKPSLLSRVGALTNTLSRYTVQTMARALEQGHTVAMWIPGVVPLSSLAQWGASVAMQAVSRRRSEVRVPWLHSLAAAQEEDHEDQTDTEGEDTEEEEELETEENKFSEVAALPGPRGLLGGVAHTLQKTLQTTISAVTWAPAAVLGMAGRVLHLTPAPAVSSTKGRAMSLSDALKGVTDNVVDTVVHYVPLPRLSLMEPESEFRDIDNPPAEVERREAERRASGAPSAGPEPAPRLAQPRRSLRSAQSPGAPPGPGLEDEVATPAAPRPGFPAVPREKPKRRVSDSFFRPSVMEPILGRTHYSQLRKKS
Sequence of Perilipin-1 (Homo sapiens) + 1-acylglycerol-3-phosphate O-acyltransferase ABHD5 (Homo sapiens) (Q8WTS1 whole entry, looked up): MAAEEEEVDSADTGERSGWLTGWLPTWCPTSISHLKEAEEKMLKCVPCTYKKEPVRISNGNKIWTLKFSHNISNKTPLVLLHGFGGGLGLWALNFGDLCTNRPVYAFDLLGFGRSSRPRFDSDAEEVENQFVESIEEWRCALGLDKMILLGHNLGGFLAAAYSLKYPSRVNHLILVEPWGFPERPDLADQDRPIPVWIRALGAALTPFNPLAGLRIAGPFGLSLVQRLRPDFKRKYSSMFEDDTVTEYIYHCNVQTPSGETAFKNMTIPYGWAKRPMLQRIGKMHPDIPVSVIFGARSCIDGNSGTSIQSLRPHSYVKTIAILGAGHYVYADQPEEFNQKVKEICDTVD

With `Cc1ccc(/C=C2/C(=O)NC(=O)N(C)C2=O)cc1` as the compound, how does the inhibition read?
Its inhibition is -3.1%.

`Clc1ccc(C2NCCc3[nH]cnc32)cc1` (stereo not given) was tested. Which inhibition did it give?
The inhibition was 1.77%.

For `CCn1c(O)c(C(=O)CC2NCCc3ccccc32)c(=O)n(CC)c1=S` (stereo not given), which inhibition is on record?
Its inhibition is -1.08%.

`COP(=S)(OC)SCN1C(=O)c2ccccc2C1=O` was tested. Which inhibition did it give?
Its inhibition is 83.3% (active).

How did the inhibition turn out when `C#CCN(C)C(C)Cc1ccccc1` (stereo not given) was run?
The inhibition was -10.3%.

Which inhibition does the source give for `O=c1c2ccccc2[se]n1-c1ccccc1` here?
The inhibition was 90.3% (active).

`CC[C@@H]1C(=O)OC[C@@H]1Cc1cncn1C` was tested. Which inhibition did it give?
The inhibition was -9.03% and -8.34%.

How did the inhibition turn out when `Cc1nc2ccccc2c(=O)n1-c1ccc(C(=O)O)cc1` was run?
Its inhibition is 5.87%.

With `COc1cc(/C=C2\C(=O)NC(=O)N(c3ccccc3)C2=O)c([N+](=O)[O-])cc1OC` as the compound, how does the inhibition read?
Its inhibition is 58.1% (active).

Which inhibition does the source give for `CC(C)NC(C)C(=O)c1ccc2ccccc2c1` (stereo not given) here?
The inhibition was -0.73%.

How did the inhibition turn out when `O=c1c2ccccc2nc(/C=C/c2ccc3c(c2)OCO3)n1-c1ccccc1` was run?
The inhibition was 1.81%.

For `CCOC(=O)c1cncn1C(C)c1ccccc1` (stereo not given), which inhibition is on record?
The inhibition was 1.91%.

For `O=c1[nH]c(=S)n(-c2ccccc2)c(O)c1/C=N/N1CCCCC1c1cccnc1` (stereo not given), which inhibition is on record?
The inhibition was -7.25%.

Which inhibition does the source give for `Cc1ccc(-n2c(C)cc(/C=C3/C(=O)NC(=O)N(C)C3=O)c2C)cc1` here?
Its inhibition is 38.2%.

Which inhibition does the source give for `CC12CN3CC(C)(CN(C1)C3c1cccs1)C2=O` (stereo not given) here?
Its inhibition is -10.9%.

For `[N-]=[N+]=CC(=O)OC[C@H](N)C(=O)O`, which inhibition is on record?
Its inhibition is 0.75%.

With `C[N+]1(C)[C@@H]2CC(OC(=O)[C@H](CO)c3ccccc3)C[C@H]1[C@@H]1O[C@@H]12` (stereo not given in full) as the compound, how does the inhibition read?
Its inhibition is -5.12% and 3.91%.

With `Cc1cc2c(C(C)C)c(O)c(O)c(C=O)c2c(O)c1-c1c(C)cc2c(C(C)C)c(O)c(O)c(C=O)c2c1O` as the compound, how does the inhibition read?
Its inhibition is 50.9% (active).

With `O=C1C=Cc2ccccc2C1=O` as the compound, how does the inhibition read?
The inhibition was 25.2%.

For `Cc1c2ccncc2c(C)c2c1[nH]c1ccccc12`, which inhibition is on record?
Its inhibition is -2.7%.

How did the inhibition turn out when `CC(C)C[C@H]1C(=O)N2CCCC2[C@]2(O)O[C@](NC(=O)[C@@H]3C=C4c5cccc6[nH]cc(c56)CC4N(C)C3)(C(C)C)C(=O)N12` (stereo not given in full) was run?
The inhibition was 22.5%.

`CCOc1ccc(N2C(=O)NC(=O)/C(=C\c3cc(OC)c(OC)cc3[N+](=O)[O-])C2=O)cc1` was tested. Which inhibition did it give?
The inhibition was 63.9% (active).

With `O=C1C(=O)c2ccccc2-c2ccccc21` as the compound, how does the inhibition read?
The inhibition was 29.2%.

How did the inhibition turn out when `NNC(=O)c1ccc(Cl)cc1` was run?
Its inhibition is 1.77%.

`O=C1CCCC2=C1C(c1cccnc1)Nc1ccccc1N2` (stereo not given) was tested. Which inhibition did it give?
The inhibition was -3.96%.

From PubChem BioAssay AID493027 (The Scripps Research Institute Molecular Screening Center, 2011)
